Experimental data: PubChem BioAssay
Inconclusive results are not listed. Active and inactive are the calls of the source.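 The calls were made as follows, unless noted: active = response below a set limit, under 55% cells CD8-positive and vesicle-bound, and CD8 cells' 90th-percentile brightness under 279; inactive = the rest.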

How the values were obtained:
[1] = yeast TOR pathway RPL19A-GFP modulators, primary screen, cell-based, S. cerevisiae, multiplex flow cytometry (AID 1862; in the data active = percent of DMSO control GFP below about 86%;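 also: lower values mimic rapamycin by blocking the RPL19A rise seen in DMSO cells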); details: S. cerevisiae RPL19A-GFP strain, flow cytometry fluorescence, 3 h; at 10 µM; stronger effect = lower value
[2] = modulators of MEP2-GFP levels in yeast, primary screen, S. cerevisiae, multiplex flow cytometry (AID 1867;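 active = GFP response, as percent of the DMSO control, above the screen-wide mean plus 3 SD, about 139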;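 also: median GFP channel fluorescence of barcode-gated MEP2-GFP cells measured by flow cytometry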); details: S. cerevisiae MEP2-GFP strain, 3 h, at 10 µM, stronger effect = higher value, 100% means same as DMSO wells
[3] = modulators of CIT2-GFP expression in yeast, primary screen, S. cerevisiae, GFP fusion, multiplex flow cytometry (AID 1870;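 active = percent response above a set limit, the screen-wide mean plus 3 SD, cut at about 130% in these data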;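 also: barcoded CIT2-GFP strain pooled with four other GFP strains with rapamycin as positive control; median GFP fluorescence per well over plate mean of DMSO wells so 100% = DMSO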); details: 3 h, at 10 µM, stronger effect = higher value
[4] = modulators of LAP4-GFP expression in yeast, primary screen, S. cerevisiae, multiplex flow cytometry (AID 1873;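 active = GFP signal, as percent of the solvent control, above the screen mean plus 3 SD, about 149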); details: 3 h, at 10 µM, stronger effect = higher value
[5] = modulators of AGP1-GFP expression in yeast TOR pathway, primary screen, cell-based, multiplex flow cytometry, S. cerevisiae (AID 1887;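 active = GFP signal above the screen-wide mean plus 3 SD, that is over about 124.5% of the solvent control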;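 also: AGP1-GFP fusion strain of S. cerevisiae within a five-strain barcoded multiplex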); details: 3 h, at 10 µM, stronger effect = higher value
[6] = inhibitors of CD8+ T cell-vesicle binding, pilot screen, LFA-1/ICAM-1 modulator project, MLPCN validation set, flow cytometry (AID 2523); details: 2C mouse CD8+ T cells, at 7 µM, stronger effect = lower value; double positive events: measured here: CD8+/vesicle+ event percentage;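 as to vesicle binding response: mean PE anti-B7-1 fluorescence of CD8+ cells relative to row control; 100% = QL9-loaded vesicles with DMSO vehicle in the same plate row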
[7] = biological target: Integrin beta-1 (Homo sapiens) + Integrin alpha-4 (Homo sapiens) (UniProt P13612+P05556); experiment: inhibition of HUTS-21 binding to VLA-4, pilot screen, VLA-4 allosteric modulator project, U937 cells, HUTS-21 mAb, flow cytometry, validation set (AID 2674;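 active = inhibition above 50%, about 3 SD of the validation set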;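 also: antibody binding induced by the VLA-4 ligand LDV present at three times its Kd; 0% = LDV ligand with antibody and no compound and 100% = antibody without LDV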); details: HUTS-21 LIBS mAb binding, at 6.7 µM, stronger effect = higher value, binding induced by LDV ligand
[8] = superoxide lowering in aged yeast cells, pilot screen, validation compound set (AID 2706;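 active = superoxide response below 65% of plate, a cut near 3 SD across the whole screen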;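 also: yeast exposed to compound for one week at 30 degrees C before staining; 100% = mean of all compound wells on the same plate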); details: S. cerevisiae aging, superoxide DHE fluorescence; at 10 µM; stronger effect = lower value
[9] = biological target: Beta-adrenergic receptor kinase 1 (Homo sapiens) (UniProt P25098); experiment: GRK2 binders displacing RNA aptamer, biochemical, validation, human GRK2, bead flow cytometry (AID 488806;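 active = aptamer binding inhibition above 30%, about 3 SD of noise from non-fluorescent compounds; inactive = inhibition at or below 30%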); details: bead-bound GRK2, FAM-aptamer displacement, at 10 µM, stronger effect = higher value
[10] = biological target: Beta-2 adrenergic receptor (Homo sapiens) (UniProt P07550); experiment: beta2AR agonists driving receptor internalization, pilot screen, cell-based, FAP fluorogen, flow cytometry, validation set (AID 504459;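 active = percent response above 42, roughly 3 SD of non-fluorescent test compounds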;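 also: agonist-driven loss of surface beta2AR via internalization measured by FAP dye flow cytometry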); details: Am2.2-beta2AR cells, FAP surface receptor flow cytometry; at 10 µM; stronger effect = higher value
[11] = biological target: AP-2 complex subunit beta (Homo sapiens) (UniProt P63010); experiment: inhibitors of arrestin peptide binding to AP2, pilot screen, biochemical, validation set, GST-AP2 beads, flow cytometry (AID 504541;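 active = inhibition above 54%, about 3 SD of non-fluorescent compounds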;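 also: AP2 carries R879A mutation and is captured from E. coli lysate; bead-bound FITC arrestin peptide fluorescence measuring arrestin peptide binding to AP2; 0% = DMSO wells and 100% = excess unlabeled arrestin peptide control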); details: FITC arrestin peptide, at 10 µM, stronger effect = higher value, AP2 beta2 appendage fragment, R879A mutant
[12] = yeast V-ATPase proton transport modulators, S. cerevisiae, pHLuorin, HTS validation (AID 504600; in the data active = response above about 15%;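 also: plate controls were DMSO for no effect and reference compound for full effect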); details: S. cerevisiae pHLuorin cytosolic pH, at 10 µM, stronger effect = higher value
[13] = test system: anti-desmoglein-3 scFv antibody binding to human DSG3; experiment: inhibitors of anti-DSG3 scFv binding to DSG3, pilot screen, biochemical, validation compound set, bead-based, flow cytometry (AID 588368;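 active = binding below the plate cutoff, the plate median minus 3 SD, with a reading above zero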;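 also: signal is the median channel fluorescence of bead-bound GFP antibody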); details: Protein G beads, DSG3-Fc, scFv-GFP binding, at 10 µM, stronger effect = lower value
[14] = inhibitors of fungal efflux pumps CDR1, CDR2, MDR1, pilot screen, validation compound set, multiplex, phenotypic (AID 588506;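 active = efflux inhibition above 0.42, the validation set average plus 4 SD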;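 also: Nile Red retained in cells so higher fluorescence means more efflux inhibition; 0 = negative control wells and 1 = enniatin B 25 µM full block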); details: S. cerevisiae pump-expressing triplex, Nile Red efflux flow cytometry; at 10 µM; stronger effect = higher value; the pumps come from Candida albicans
[15] = biological target: ATP-binding cassette sub-family B member 6 (Homo sapiens) (UniProt Q9NP58); experiment: ABCB6 transporter inhibitors, pilot screen, K562-ABCB6 cells, flow cytometry, validation set (AID 588550;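 active = inhibition above the screen-wide mean plus 3 SD, about 51%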;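 also: 0% = DMSO wells and 100% = benzethonium chloride 70 µM positive control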); details: K562-ABCB6 porphyrin accumulation, 1 h, at 10 µM, stronger effect = higher value
[16] = promoters of myeloid differentiation in arrested cells, primary screen, cell-based, GFP/MAC1 double positive, flow cytometry, validation set (AID 588685;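 active = differentiation response of at least 50%, scaled between solvent and reference control, from cells with both markers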;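 also: compound exposure lasts four days before antibody staining and flow analysis; 0% = DMSO wells and 100% = 5 µM fulvestrant positive control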); details: ER-HoxA9 marrow cells, stronger effect = higher value, normalized: vehicle 0, fulvestrant 100

Beta-2 adrenergic receptor (Homo sapiens), sequence (P07550 whole entry, looked up): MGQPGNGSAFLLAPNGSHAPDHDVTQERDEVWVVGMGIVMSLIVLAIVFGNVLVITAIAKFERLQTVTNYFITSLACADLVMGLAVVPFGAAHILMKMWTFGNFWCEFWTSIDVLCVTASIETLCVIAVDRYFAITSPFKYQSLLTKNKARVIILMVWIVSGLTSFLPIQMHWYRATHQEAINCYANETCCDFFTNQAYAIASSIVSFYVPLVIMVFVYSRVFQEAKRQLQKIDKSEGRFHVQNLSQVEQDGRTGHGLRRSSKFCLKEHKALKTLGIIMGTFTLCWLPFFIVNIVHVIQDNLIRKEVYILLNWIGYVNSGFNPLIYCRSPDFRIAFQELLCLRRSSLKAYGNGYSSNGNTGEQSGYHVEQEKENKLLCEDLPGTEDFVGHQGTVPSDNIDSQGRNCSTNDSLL
Integrin beta-1 (Homo sapiens) + Integrin alpha-4 (Homo sapiens), sequence (P05556 whole entry, looked up): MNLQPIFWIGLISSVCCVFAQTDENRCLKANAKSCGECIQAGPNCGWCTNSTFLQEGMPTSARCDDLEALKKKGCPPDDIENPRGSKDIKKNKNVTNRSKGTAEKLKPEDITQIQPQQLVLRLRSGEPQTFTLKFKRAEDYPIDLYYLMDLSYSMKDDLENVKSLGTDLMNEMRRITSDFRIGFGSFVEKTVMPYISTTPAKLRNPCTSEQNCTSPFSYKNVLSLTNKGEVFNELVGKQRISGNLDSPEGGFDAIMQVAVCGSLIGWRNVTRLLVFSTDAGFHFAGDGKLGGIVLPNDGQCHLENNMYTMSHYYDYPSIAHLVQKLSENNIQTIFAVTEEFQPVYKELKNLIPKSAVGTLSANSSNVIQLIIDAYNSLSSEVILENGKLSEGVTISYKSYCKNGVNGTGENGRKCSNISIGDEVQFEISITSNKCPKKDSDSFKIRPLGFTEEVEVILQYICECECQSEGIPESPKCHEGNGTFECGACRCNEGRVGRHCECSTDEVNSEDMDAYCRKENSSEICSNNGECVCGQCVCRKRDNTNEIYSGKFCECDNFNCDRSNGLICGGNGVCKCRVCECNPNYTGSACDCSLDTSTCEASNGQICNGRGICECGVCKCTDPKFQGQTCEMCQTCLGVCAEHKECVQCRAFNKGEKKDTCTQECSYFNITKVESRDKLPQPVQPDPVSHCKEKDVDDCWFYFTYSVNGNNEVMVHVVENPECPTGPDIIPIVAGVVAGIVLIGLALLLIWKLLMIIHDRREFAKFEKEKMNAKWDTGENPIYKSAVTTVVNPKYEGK
Integrin beta-1 (Homo sapiens) + Integrin alpha-4 (Homo sapiens), sequence (P13612 whole entry, looked up): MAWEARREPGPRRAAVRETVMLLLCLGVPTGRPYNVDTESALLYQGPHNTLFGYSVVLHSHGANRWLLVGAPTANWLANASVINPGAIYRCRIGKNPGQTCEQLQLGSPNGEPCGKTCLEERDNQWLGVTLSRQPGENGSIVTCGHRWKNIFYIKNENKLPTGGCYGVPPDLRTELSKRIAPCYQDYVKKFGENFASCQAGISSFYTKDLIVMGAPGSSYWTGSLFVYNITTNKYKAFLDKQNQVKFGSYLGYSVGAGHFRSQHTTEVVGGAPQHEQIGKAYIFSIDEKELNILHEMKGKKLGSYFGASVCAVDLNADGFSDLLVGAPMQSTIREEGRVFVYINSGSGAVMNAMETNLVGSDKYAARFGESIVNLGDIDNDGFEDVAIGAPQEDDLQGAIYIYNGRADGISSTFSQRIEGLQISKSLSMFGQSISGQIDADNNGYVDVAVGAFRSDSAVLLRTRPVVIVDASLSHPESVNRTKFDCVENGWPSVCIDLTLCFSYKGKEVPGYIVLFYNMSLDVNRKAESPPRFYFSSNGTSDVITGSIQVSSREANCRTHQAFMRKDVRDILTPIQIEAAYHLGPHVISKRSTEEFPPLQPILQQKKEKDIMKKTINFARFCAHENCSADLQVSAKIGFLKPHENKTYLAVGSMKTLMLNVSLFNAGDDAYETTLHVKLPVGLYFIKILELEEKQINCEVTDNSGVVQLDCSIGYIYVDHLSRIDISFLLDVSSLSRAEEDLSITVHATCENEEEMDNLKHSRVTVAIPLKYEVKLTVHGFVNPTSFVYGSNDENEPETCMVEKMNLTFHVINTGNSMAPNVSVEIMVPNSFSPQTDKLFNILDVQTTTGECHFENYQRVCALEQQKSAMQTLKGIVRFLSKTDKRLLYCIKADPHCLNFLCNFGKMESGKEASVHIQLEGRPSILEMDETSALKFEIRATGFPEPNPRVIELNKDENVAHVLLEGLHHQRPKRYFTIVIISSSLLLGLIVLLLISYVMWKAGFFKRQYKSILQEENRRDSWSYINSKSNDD
Beta-adrenergic receptor kinase 1 (Homo sapiens), sequence (P25098 whole entry, looked up): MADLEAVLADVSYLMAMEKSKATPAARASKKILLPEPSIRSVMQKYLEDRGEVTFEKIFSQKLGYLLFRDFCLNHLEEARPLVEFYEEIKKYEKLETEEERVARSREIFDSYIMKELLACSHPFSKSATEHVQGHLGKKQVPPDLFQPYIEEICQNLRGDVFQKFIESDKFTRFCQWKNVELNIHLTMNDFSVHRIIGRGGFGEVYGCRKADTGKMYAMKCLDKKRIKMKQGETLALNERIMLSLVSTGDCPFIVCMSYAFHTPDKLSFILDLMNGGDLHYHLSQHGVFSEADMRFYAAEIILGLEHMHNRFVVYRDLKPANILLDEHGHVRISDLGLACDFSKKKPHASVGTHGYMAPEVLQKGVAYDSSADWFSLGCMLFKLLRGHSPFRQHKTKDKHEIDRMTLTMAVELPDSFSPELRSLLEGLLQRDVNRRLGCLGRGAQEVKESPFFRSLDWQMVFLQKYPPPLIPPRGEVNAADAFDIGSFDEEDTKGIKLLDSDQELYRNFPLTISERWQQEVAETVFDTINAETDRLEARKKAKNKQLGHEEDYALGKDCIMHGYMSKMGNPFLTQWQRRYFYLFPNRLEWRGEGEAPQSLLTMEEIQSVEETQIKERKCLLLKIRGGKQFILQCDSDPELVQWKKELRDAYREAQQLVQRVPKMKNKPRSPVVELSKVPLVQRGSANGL
AP-2 complex subunit beta (Homo sapiens), sequence (P63010 whole entry, looked up, the tested form may be a part, one chain of several): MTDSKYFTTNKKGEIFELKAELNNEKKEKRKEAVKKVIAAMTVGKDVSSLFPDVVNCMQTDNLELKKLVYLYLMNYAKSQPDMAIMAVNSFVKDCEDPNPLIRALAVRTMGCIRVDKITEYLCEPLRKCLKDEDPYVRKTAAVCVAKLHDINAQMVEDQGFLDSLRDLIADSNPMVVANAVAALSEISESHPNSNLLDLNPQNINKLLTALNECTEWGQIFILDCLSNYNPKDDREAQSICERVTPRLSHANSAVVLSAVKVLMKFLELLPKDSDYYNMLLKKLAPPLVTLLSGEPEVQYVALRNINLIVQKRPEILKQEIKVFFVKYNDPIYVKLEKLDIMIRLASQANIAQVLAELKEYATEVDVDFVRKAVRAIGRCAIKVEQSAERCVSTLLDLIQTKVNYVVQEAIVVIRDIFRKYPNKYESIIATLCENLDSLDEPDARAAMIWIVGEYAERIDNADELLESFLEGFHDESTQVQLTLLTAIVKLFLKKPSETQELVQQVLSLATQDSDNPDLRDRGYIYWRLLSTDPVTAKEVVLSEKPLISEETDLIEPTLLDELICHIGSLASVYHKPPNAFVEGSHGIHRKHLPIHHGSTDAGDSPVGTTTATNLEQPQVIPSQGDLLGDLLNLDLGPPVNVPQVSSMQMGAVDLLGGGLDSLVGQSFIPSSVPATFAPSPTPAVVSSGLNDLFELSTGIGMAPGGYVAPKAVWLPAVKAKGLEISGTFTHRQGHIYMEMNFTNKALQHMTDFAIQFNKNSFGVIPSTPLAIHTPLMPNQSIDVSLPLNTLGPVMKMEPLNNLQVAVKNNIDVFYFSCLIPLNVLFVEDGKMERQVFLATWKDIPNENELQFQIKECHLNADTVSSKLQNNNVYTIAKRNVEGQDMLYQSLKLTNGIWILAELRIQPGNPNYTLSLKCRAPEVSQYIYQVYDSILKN
ATP-binding cassette sub-family B member 6 (Homo sapiens), sequence (Q9NP58 whole entry, looked up): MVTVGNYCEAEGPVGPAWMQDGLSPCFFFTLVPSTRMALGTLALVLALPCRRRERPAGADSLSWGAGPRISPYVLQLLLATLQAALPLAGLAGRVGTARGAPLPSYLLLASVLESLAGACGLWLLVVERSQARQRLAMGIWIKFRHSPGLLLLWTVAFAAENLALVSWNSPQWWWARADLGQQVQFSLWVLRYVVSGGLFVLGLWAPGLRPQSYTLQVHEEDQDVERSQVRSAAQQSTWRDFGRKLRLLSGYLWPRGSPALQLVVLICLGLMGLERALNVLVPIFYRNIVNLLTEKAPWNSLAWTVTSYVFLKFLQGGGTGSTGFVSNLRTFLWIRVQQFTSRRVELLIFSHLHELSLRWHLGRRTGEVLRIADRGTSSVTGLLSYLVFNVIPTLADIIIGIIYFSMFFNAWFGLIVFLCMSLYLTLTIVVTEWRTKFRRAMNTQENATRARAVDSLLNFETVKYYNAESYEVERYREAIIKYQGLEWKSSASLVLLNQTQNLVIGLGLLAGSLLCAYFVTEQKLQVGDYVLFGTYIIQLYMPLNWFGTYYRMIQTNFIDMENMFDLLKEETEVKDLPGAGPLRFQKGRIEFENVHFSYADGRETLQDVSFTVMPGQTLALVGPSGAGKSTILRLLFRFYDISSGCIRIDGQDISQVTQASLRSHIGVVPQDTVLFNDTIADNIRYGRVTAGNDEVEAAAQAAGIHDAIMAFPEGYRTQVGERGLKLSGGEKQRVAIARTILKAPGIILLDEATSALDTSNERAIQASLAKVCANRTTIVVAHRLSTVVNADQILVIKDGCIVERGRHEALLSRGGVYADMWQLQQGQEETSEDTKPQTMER

| Structure (SMILES) | percent of DMSO control GFP [1] | GFP response vs DMSO [2] | percent response of DMSO control [3] | GFP response vs DMSO [4] | GFP response, % of DMSO [5] | double positive events [6] [%] | vesicle binding response [6] | inhibition [7] | superoxide response (% of plate) [8] | aptamer binding inhibition [9] | response [10] | inhibition [11] | response [12] | binding (% of control) [13] | efflux inhibition (fraction of control) [14] | inhibition [15] | differentiation response [16] |
| --- | --- | --- | --- | --- | --- | --- | --- | --- | --- | --- | --- | --- | --- | --- | --- | --- | --- |
| Cc1nc(-c2coc3c(CN(C)C)c(O)ccc3c2=O)cs1 | 92.6% (inactive) | 131% (inactive) | 104% (inactive) | 85.8% (inactive) | 88% (inactive) | 61.6 | 143% (inactive) | -26.5% (inactive) | 98.6% (inactive) | 6% (inactive) | 4.53% (inactive) | 2.27% (inactive) | -0.21% (inactive) | 105% (inactive) | -0.46 (inactive) | 11% (inactive) | -1.64% (inactive) |
| CC(=O)[C@H]1[C@H](C#N)C[C@H]2[C@@H]3CC=C4C[C@@H](O)CC[C@]4(C)[C@H]3CC[C@@]21C | 92% (inactive) | 125% (inactive) | 104% (inactive) | 85.8% (inactive) | 88% (inactive) | 62.5 | 112% (inactive) | 19.1% (inactive) | 104% (inactive) | 11% (inactive) | 2.41% (inactive) | -10% (inactive) | 0% (inactive) | 103% (inactive) | -0.28 (inactive) | 6% (inactive) | -3.28% (inactive) |
| COc1cc2c(cc1OC)C(c1ccc(-c3cc(Cl)ccc3Cl)o1)=NCC2 | 102% (inactive) | 109% (inactive) | 101% (inactive) | 75.2% (inactive) | 79.3% (inactive) | 59.5 | 228% (inactive) | -53.7% (inactive) | 97.5% (inactive) | 5% (inactive) | 60.6% (active) | 17.6% (inactive) | 2.96% (inactive) | 101% (inactive) | 0.3 (inactive) | 3% (inactive) | -26.4% (inactive) |
| O=C(NC1CCCCC1)c1cc2nc(-c3ccco3)cc(C(F)(F)F)n2n1 | 89.5% (inactive) | 106% (inactive) | 102% (inactive) | 78.7% (inactive) | 88.2% (inactive) | 43.2 | 158% (inactive) | -1.3% (inactive) | 111% (inactive) | 0% (inactive) | -19.4% (inactive) | 1.72% (inactive) | 8.07% (inactive) | 107% (inactive) | 0.09 (inactive) | 9% (inactive) | 20.5% (inactive) |
| COc1cccc(CC2CC(=O)N(c3ccc4c(C)cc(=O)oc4c3)C2=O)c1 (stereo not drawn) | 99.5% (inactive) | 106% (inactive) | 87.2% (inactive) | 132% (inactive) | 97.1% (inactive) | 61 | 238% (inactive) | -0.43% (inactive) | 93.9% (inactive) | 2% (inactive) | 5.39% (inactive) | -2.24% (inactive) | 8.95% (inactive) | 98.9% (inactive) | -0.06 (inactive) | 4% (inactive) | 39.2% (inactive) |
| c1ccc2[nH]c(-c3cscn3)nc2c1 | 97.6% (inactive) | 103% (inactive) | 97.7% (inactive) | 123% (inactive) | 111% (inactive) | 58.6 | 174% (inactive) | 2.29% (inactive) | 85.3% (inactive) | -2% (inactive) | -32% (inactive) | 5.36% (inactive) | 1.12% (inactive) | 108% (inactive) | 0 (inactive) | 0% (inactive) | -2.03% (inactive) |
| O=C(CS(=O)(=O)Cc1ccccc1)NCc1ccc2c(c1)OCO2 | 88% (inactive) | 123% (inactive) | 88.6% (inactive) | 81.4% (inactive) | 95.2% (inactive) | 63.3 | 123% (inactive) | -3.24% (inactive) | 92% (inactive) | 1% (inactive) | -3.4% (inactive) | -1.72% (inactive) | -0.1% (inactive) | 104% (inactive) | -0.24 (inactive) | -87% (inactive) | 5.73% (inactive) |
| CC(C(=O)O)c1cccc(C(=O)c2ccccc2)c1 (stereo not drawn) | 102% (inactive) | 107% (inactive) | 97.6% (inactive) | 110% (inactive) | 107% (inactive) | 67.3 | 145% (inactive) | 4.27% (inactive) | 97.3% (inactive) | 4% (inactive) | 6.64% (inactive) | -7.83% (inactive) | -2.55% (inactive) | 101% (inactive) | 0.36 (inactive) | 20% (inactive) | -7.5% (inactive) |
| COc1ccc(-c2csc(-c3cccnc3)n2)cc1C | 98.2% (inactive) | 111% (inactive) | 91% (inactive) | 95.7% (inactive) | 84.4% (inactive) | 59.8 | 170% (inactive) | 0.94% (inactive) | 102% (inactive) | 4% (inactive) | 3.47% (inactive) | 7.91% (inactive) | -1.19% (inactive) | 102% (inactive) | 0.12 (inactive) | 3% (inactive) | 4% (inactive) |
